Laboratory results from PubChem BioAssay (NCATS).
Results filed as inconclusive are left out. Active and inactive are the calls of the source. Calls follow the shape of the dose curve; as a rule, active = well fitted curve in the direction sought with a large enough effect; inconclusive = small, poorly fitted or top-dose-only effect, or another doubt; inactive = no such curve, though single readings can be large; an effect the other way counts as inactive or inconclusive.

Assays:
[1] = S16 Schwann cell viability assay (CellTiter-Glo assay) (AID 624031);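 also: cellular ATP luminescence as a viability measure; nearly all actives have a fitted effect of over 70% in size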
Summary of the method: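 Luminescent ATP read-out (CellTiter-Glo) after 24 h compound exposure of native S16 rat Schwann cells at 37 °C. Signals were normalized between cell-free wells and DMSO-treated cells, set as 0% activity.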

[2] = test system: CP266; test: qHTS profiling for inhibitors of Plasmodium falciparum proliferation (AID 504749); also: nearly all actives have a fitted effect of over 60% in size; conditions: P. falciparum in erythrocytes, SYBR Green DNA, 72 h; series mostly up to 28.7 µM
Summary of the method: (§1)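 P. falciparum-infected erythrocytes (0.3% parasitemia, 2.5% hematocrit) incubated with compound 72 h at 37 C, 5% CO2. Parasite DNA detected by SYBR Green after lysis, overnight at room temperature; normalised to 0.29 uM artemisinin and DMSO.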

[3] = test system: CP297; test: as above; conditions: P. falciparum in erythrocytes, SYBR Green DNA, 72 h; series mostly up to 28.7 µM
Summary of the method: as §1

[4] = test system: DIV17; test: as above; conditions: P. falciparum in erythrocytes, SYBR Green DNA, 72 h; series mostly up to 28.7 µM
Summary of the method: as §1

[5] = test system: PC15; test: as above; conditions: P. falciparum in erythrocytes, SYBR Green DNA, 72 h; series mostly up to 28.7 µM
Summary of the method: as §1

[6] = test system: PC26; test: as above; conditions: P. falciparum in erythrocytes, SYBR Green DNA, 72 h; series mostly up to 28.7 µM
Summary of the method: as §1

[7] = test system: W2; test: as above; conditions: P. falciparum in erythrocytes, SYBR Green DNA, 72 h; series mostly up to 28.7 µM
Summary of the method: as §1

Measured: Potency

CN1C2CCC1C(C(=O)O)C(OC(=O)c1ccccc1)C2 (centres undefined)
inactive: all assays above

CCOC(=O)/C=C(C)/C=C/CC(C)CCCC(C)C (centres undefined)
inactive: all assays above

Cc1cc(C)cc(C(=O)OC2CC3CCC(C2)N3C)c1 (centres undefined)
inactive: [2] | [3]

C=C1Nc2ccccc2C(=O)N1c1ccccc1C
inactive: all assays above

C=CC[N+]1(C)CCC23c4c5ccc(O)c4O[C@H]2C(=O)CC[C@@]3(O)C1C5 (some centres undefined)
inactive: all assays above

CCCN1CCCC2Cc3nc(N)ncc3CC21 (centres undefined)
inactive: all assays above

C[C@H](N)Cc1ccccc1
not listed: [4]
inactive: all other assays above

Nc1nc(O)c(-c2ccccc2)o1
not listed: [1] | [2]
inactive: all other assays above

OC[C@@H](O)[C@H]1O[C@@H]2OC(C(Cl)(Cl)Cl)O[C@H]2[C@H]1O (some centres undefined)
inactive: all assays above

CC1OC(O[C@H]2C[C@@H](O)[C@]3(CO)[C@@H]4C(CC[C@]3(O)C2)[C@@]2(O)CC[C@H](C3=CC(=O)OC3)[C@@]2(C)C[C@H]4O)C(O)C(O)C1O (some centres undefined)
inactive: [1] | [2] | [3] | [4]
